Source: PubChem (Johns Hopkins Ion Channel Center)
Only some compounds are listed: those with a hit (about 1.6% of all), similar ones and a draw of the others.
KCNQ2 block – rat KCNQ2 potassium channel inhibitors, primary screen, cell-based, CHO-K1, FluxOR thallium flux, B-score | Potassium voltage-gated channel subfamily KQT member 2 (Rattus norvegicus), O88943 | 20 min; active compounds read low | B-score at 10 µM | hit rate 1.1% among 310,000 | AID 2156, 2009;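 active = fluorescence ratio B-score at most minus 3 library SDs, with starting brightness B-score within 2 library SDs, cut at about -5.5 in these data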
Target sequence (O88943 whole entry, looked up): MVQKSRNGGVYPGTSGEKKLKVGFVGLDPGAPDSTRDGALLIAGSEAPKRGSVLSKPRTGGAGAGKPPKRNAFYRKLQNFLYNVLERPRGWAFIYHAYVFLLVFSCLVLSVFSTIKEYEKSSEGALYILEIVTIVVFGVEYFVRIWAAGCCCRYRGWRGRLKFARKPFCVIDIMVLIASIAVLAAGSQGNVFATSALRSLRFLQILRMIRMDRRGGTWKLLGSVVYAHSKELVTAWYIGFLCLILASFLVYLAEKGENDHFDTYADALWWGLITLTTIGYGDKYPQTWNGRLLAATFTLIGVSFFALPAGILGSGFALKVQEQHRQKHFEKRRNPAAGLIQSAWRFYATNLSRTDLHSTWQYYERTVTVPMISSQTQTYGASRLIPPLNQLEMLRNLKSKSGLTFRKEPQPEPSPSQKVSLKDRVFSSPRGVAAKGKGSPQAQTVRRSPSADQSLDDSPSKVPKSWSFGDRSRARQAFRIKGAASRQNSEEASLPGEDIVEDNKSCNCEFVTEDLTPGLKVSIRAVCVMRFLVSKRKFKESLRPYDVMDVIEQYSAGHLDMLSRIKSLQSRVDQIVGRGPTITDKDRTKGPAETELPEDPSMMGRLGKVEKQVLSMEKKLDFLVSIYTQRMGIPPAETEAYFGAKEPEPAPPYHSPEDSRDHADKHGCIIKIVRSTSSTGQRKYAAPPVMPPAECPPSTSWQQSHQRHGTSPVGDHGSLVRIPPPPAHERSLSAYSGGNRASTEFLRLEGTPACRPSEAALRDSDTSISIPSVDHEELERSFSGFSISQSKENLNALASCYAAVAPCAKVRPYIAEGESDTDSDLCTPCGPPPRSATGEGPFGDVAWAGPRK
KCNQ2 pot – potentiators of rat KCNQ2 potassium channel; Potassium voltage-gated channel subfamily KQT member 2 (Rattus norvegicus), O88943; B-score at 10 µM; hit rate 0.54% among 310,000; CHO-K1 KCNQ2, FluxOR thallium flux fluorescence; active compounds read high;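 active = fluorescence ratio B-score at least 3 SD of library B-scores, with initial fluorescence B-score within 3 of them, cut at about 5.3 in these data; same plate scores as AID 2156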;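 also: B-score of peak minus minimum over baseline fluorescence ratio after K+ and Tl+ stimulus; positive B-score means potentiation of KCNQ2 with more thallium influx and brighter signal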
KCNQ2 inh conf – rat KCNQ2 potassium channel inhibitors, confirmation, cell-based, thallium flux; shares compounds with KCNQ2 block; KCNQ2-expressing cells, inhibition; active compounds read low; activity change, negative = inhibition, % at 10 µM; hit rate 57% among 1,000; AID 493025, 2011;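 also: 0% = vehicle wells and values are ratio percent relative to vehicle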
KCNQ1 spec – human KCNQ1 channel inhibition, counter-screen for KCNQ2 inhibitor project, cell-based, FluxOR thallium flux; shares compounds with KCNQ2 block; KCNQ1-expressing cells, FluxOR thallium flux fluorescence; active compounds read low; activity change, negative = inhibition, % at 10 µM; hit rate 15% among 1,000;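 active = activity change at least 3 SD of negative controls below their mean in both duplicate wells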;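 also: CHO cells stably transfected with KCNQ1 and depolarized by potassium stimulus; peak minus minimum fluorescence over baseline after thallium addition; 0% = vehicle negative control and -100% = blank without thallium stimulus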
CHO Tl ctr – thallium flux change in parental CHO cells, counter-screen for KCNQ2 inhibitor project; shares compounds with KCNQ2 block; active compounds read low; activity change, % at 10 µM; hit rate 14% among 1,000; AID 493029, 2011;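 also: 0% = vehicle negative controls with stimulus buffer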
KCNQ2 patch conf – rat KCNQ2 channel inhibitors, confirmation, cell-based, automated patch clamp, single concentration. KCNQ2-expressing cells, automated patch clamp current. calls only at 10 µM. hit rate 49% among 550. shares compounds with KCNQ2 block
The depositor's hits bear a star. Unless noted, no rule for the calls is given here.

`O=C(c1cc(-c2ccccc2)nc2ccccc12)N1CCCC1` gave KCNQ2 block inactive and KCNQ2 pot 0.04.
`Cc1ccc(SCc2cn3c(C)csc3n2)cc1` gave KCNQ2 block -8.1*, KCNQ2 pot -8.1, KCNQ2 inh conf inactive, KCNQ1 spec inactive and CHO Tl ctr inactive.
O=c1[nH]c2ccsc2c(=O)n1CCO was read as KCNQ2 block inactive and KCNQ2 pot 0.33.
Screening c1ccc(CCNc2ncnc3ccccc23)cc1 returned KCNQ2 block inactive.
C=CCNC(=O)C1CC1(c1ccc(C)cc1)c1ccc(C)cc1 (configuration not stated) was read as KCNQ2 block inactive.
Nc1nc(Nc2cccc(Cl)c2)n[nH]1 was read as KCNQ2 block inactive and KCNQ2 pot 0.72.
CCn1c(=O)c(C(=O)NCc2ccc(Cl)cc2)c(O)c2ccccc21 was read as KCNQ2 block -7.6*, KCNQ2 pot -7.6, KCNQ2 inh conf -25%*, KCNQ1 spec inactive, CHO Tl ctr inactive and KCNQ2 patch conf inactive.
COc1ccccc1CNC(=O)CN1C(=O)C(C)N(c2ccc(C)cc2)C1=O (configuration not stated) was read as KCNQ2 block -7.5*, KCNQ2 pot -7.5, KCNQ2 inh conf inactive, KCNQ1 spec inactive and CHO Tl ctr inactive.
For COc1ccc2c(C)cc(SCC#N)nc2c1 the results were KCNQ2 block inactive.
For CCOc1ccc(-c2nc(C#N)c(N3CCOCC3)o2)cc1 the results were KCNQ2 block inactive and KCNQ2 pot 1.4.
COc1ccc(-c2csc(NC(=S)NC(=O)c3ccco3)n2)cc1 was read as KCNQ2 block inactive and KCNQ2 pot 5.1.
Cc1ccc(-c2nc(C(=O)NCC3CCCO3)cc3c2[nH]c2ccccc23)cc1 (configuration not stated) was read as KCNQ2 block -12*, KCNQ2 pot -12, KCNQ2 inh conf -28%*, KCNQ1 spec inactive, CHO Tl ctr inactive and KCNQ2 patch conf inactive.
For COc1ccc(/C=N/NC(=O)c2nc(-c3ccccc3)cc(-c3ccccc3)n2)cc1OC the results were KCNQ2 block inactive.
For COc1cc(OC)c(OC)cc1CNC(=O)c1ccc(COc2ccccc2)cc1 the results were KCNQ2 block inactive.
Screening COc1cccc(N2CCN(C(=O)CN(c3cc(C)cc(C)c3)S(=O)(=O)c3c(C)noc3C)CC2)c1 returned KCNQ2 block inactive.
`O=C(NC(Cc1c[nH]c2ccccc12)C(=O)O)c1cccs1` (configuration not stated) gave KCNQ2 block inactive.
For O=C(CCNc1cccc(F)c1)c1cccc([N+](=O)[O-])c1 the results were KCNQ2 block -6.7*, KCNQ2 pot -6.7, KCNQ2 inh conf inactive, KCNQ1 spec inactive and CHO Tl ctr inactive.
For Cc1ccc2c(C)c(C(=O)N(C)Cc3nccn3C)oc2c1C the results were KCNQ2 block -7.6*, KCNQ2 pot -7.6, KCNQ2 inh conf inactive, KCNQ1 spec inactive and CHO Tl ctr inactive.
CC1CN(C(=O)c2ccc(COc3ccc4ccccc4c3)o2)CC(C)O1 (configuration not stated) was read as KCNQ2 block -10*, KCNQ2 pot -10, KCNQ2 inh conf inactive, KCNQ1 spec inactive and CHO Tl ctr inactive.
Cc1ccccc1OCC(=O)N1N=C(C(F)(F)F)CC1(O)C(C)(C)C (configuration not stated) was read as KCNQ2 block -8.2*, KCNQ2 pot -8.2, KCNQ2 inh conf inactive, KCNQ1 spec inactive and CHO Tl ctr inactive.
`COC(=O)c1ccc(C(=O)OC)c(NC(=O)COC(=O)CC2CC3CCC2C3)c1` (configuration not stated) gave KCNQ2 block -11*, KCNQ2 pot -11, KCNQ2 inh conf inactive, KCNQ1 spec inactive and CHO Tl ctr inactive.
Screening O=C(Cn1cccc1C(=O)c1ccccc1)NCCCc1ccccc1 returned KCNQ2 block inactive and KCNQ2 pot 0.8.
For O=C1c2ccccc2C(O)(c2ccccc2)N1CCc1ccccc1 (configuration not stated) the results were KCNQ2 block -8.4*, KCNQ2 pot -8.4, KCNQ2 inh conf -24%*, KCNQ1 spec inactive, CHO Tl ctr inactive and KCNQ2 patch conf active.
Screening Cc1ccccc1NC(=O)c1nn(C)c2c1CS(=O)(=O)c1ccccc1-2 returned KCNQ2 block inactive and KCNQ2 pot 0.01.
`CCCCN(C)CC(O)Cn1cc(/C=C/C(=O)c2cccs2)c2ccccc21` (configuration not stated) gave KCNQ2 block inactive.
Cc1ccc(NC(=O)CSc2nc(NS(=O)(=O)c3ccccc3)cc(=O)[nH]2)cc1 was read as KCNQ2 block inactive and KCNQ2 pot 0.93.
`COc1ccc(-c2nc(CN3CCCCC3c3nccn3C)c(C)o2)c(C)c1C` (configuration not stated) gave KCNQ2 block inactive.
Screening COc1ccc(/C(N)=N/O)c(OC)c1 returned KCNQ2 block inactive.
Screening S=C(NC1CCCCC1)N1CCN(c2ccccn2)CC1 returned KCNQ2 block inactive.
`COc1ccccc1OCC(=O)NN=C(Cc1ccccc1)Cc1ccccc1` gave KCNQ2 block -6.7*, KCNQ2 pot -6.7, KCNQ2 inh conf -32%*, KCNQ1 spec inactive, CHO Tl ctr inactive and KCNQ2 patch conf active.
For Cc1ccc(-c2nc3cnccn3c2Nc2ccc3c(c2)OCO3)cc1 the results were KCNQ2 block inactive.
Screening CN(C)c1cc(N/N=C/c2ccc(Cl)cc2)nc(N(C)C)n1 returned KCNQ2 block -8.6*, KCNQ2 pot -8.6, KCNQ2 inh conf inactive, KCNQ1 spec inactive and CHO Tl ctr inactive.
Screening O=C(Nc1ccccc1N1CCCCC1)c1ncoc1-c1ccc(F)cc1 returned KCNQ2 block -7.1*, KCNQ2 pot -7.1, KCNQ2 inh conf inactive, KCNQ1 spec inactive and CHO Tl ctr inactive.
Screening Cc1nn(-c2ccccc2)c(C)c1C(=O)OCc1ccc(C#N)cc1 returned KCNQ2 block inactive.
